The values that follow come from PubChem BioAssay (NCATS).

Assay [1] deals with Cytochrome P450 2C9 (Homo sapiens) (UniProt P11712). The assay can be described thus: Cytochrome P450 family 2 subfamily C member 9 (CYP2C9) small molecule antagonists: luciferase biochemical (cell-free) qHTS assay (AID 1645842; active = well fitted curve in the direction sought with a large enough effect in the repeat runs; an effect the other way counts as inactive or inconclusive; note: nearly all actives have a fitted effect of over 55% in size; note: potency is the fitted concentration of half-maximal effect; for activity change, negative = inhibition: % is set by controls: 0 for no effect and ±100 for the full control effect). The note with it: P450-Glo CYP2C9 enzyme assay, luciferin luminescence; series mostly up to 57.4 µM. The essentials:
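Luminescence, after 20 min with luciferin detection reagent, reflected CYP2C9 turnover during a 1 h NADPH-driven reaction at 37C. Enzyme-substrate mix contained 0.4% bovine serum albumin and was preincubated with compound 10 min at room temperature.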
In general terms: qHTS replaces the single test concentration by a dilution series.

Assay [2] is described as follows: Primary qHTS for inhibitors of nuclear receptor binding SET domain protein 2 (NSD2) in an isogenic RCH-ACV NSD2 p.E1099K mutant (9B) (AID 1645876). For activity change, negative = viability loss: % is set by controls: 0 for no effect and ±100 for the full control effect. Note: nearly all actives have a fitted effect of over 70% in size. Note: potency is the fitted concentration of half-maximal effect. The note with it: RCH-ACV NSD2 E1099K (9B) viability, CellTiter-Glo, 72 h; series mostly up to 44.9 µM.
Assay [3] can be described thus: Primary qHTS for inhibitors of nuclear receptor binding SET domain protein 2 (NSD2) in an RCH-ACV wild type WT cells (2C) (AID 1645877). For activity change, negative = cell killing: % is set by controls: 0 for no effect and ±100 for the full control effect. Note: nearly all actives have a fitted effect of over 70% in size. Note: potency is the fitted concentration of half-maximal effect. To be noted: RCH-ACV (leukaemia line) NSD2 WT (2C) viability, CellTiter-Glo, 72 h; series mostly up to 44.9 µM.
In assay [4] the target is Cytochrome P450 2D6 (Homo sapiens) (UniProt P10635). The assay is described as follows: Cytochrome P450 family 2 subfamily D member 6 (CYP2D6) small molecule antagonists: luciferase biochemical (cell-free) qHTS assay (AID 1645840; active = well fitted curve in the direction sought with a large enough effect in the repeat runs; an effect the other way counts as inactive or inconclusive; note: % is set by controls: 0 for no effect and ±100 for the full control effect; nearly all actives have a fitted effect of over 55% in size). The note with it: P450-Glo CYP2D6 enzyme, luciferin luminescence, 1 h; series mostly up to 57.4 µM. The method, boiled down: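 P450-Glo luminescent screen: recombinant CYP2D6 enzyme–proluciferin substrate mix preincubated with compound 10 min at room temperature, then NADPH regeneration added for 1 h at room temperature. Detection reagent added for 20 min; luciferin light read as relative luminescence units.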

Assay [5] has as its target Cytochrome P450 3A4 (Homo sapiens) (UniProt P08684). The assay can be described thus: Cytochrome P450 family 3 subfamily A member 4 (CYP3A4) small molecule antagonists: luciferase qHTS assay (AID 1645841; active = well fitted curve in the direction sought with a large enough effect in the repeat runs; an effect the other way counts as inactive or inconclusive; note: nearly all actives have a fitted effect of over 45% in size). The note with it: P450-Glo CYP3A4 enzyme assay, luciferin luminescence; series mostly up to 57.4 µM. The method, boiled down:
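P450-Glo CYP3A4 enzyme with proluciferin substrate preincubated 10 min with compound at room temperature, then NADPH regeneration 1 h. Luciferin detection reagent added for 20 min; luminescence recorded. Ketoconazole positive control.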

The target of assay [6] is Rap guanine nucleotide exchange factor 3 (Homo sapiens) (UniProt O95398). The assay is described as follows: Confirmatory qHTS for antagonist of cAMP-regulated guanine nucleotide exchange factor 3 (EPAC1) (AID 1645880). Note: potency is the fitted concentration of half-maximal effect; nearly all actives have a fitted effect of over 55% in size. The note with it: EPAC1 Rap1B-BODIPY-GDP exchange, fluorescence. The method, boiled down: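 Nucleotide exchange uses 100 nM EPAC1, 250 nM RAP1B-BODIPY-GDP and 50 uM GDP, with compounds in a concentration-titration series. After 5 min at room temperature, fluorescence (480 nm ex/540 nm em) is read every 5 min for 30 min. Data are normalized to control ATA and DMSO.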

For assay [7] the target is unchanged. The assay is described as follows: Confirmatory qHTS for agonist of cAMP-regulated guanine nucleotide exchange factor 3 (EPAC1) (AID 1645881).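 Note: EPAC1 catalysed release of BODIPY-GDP from Rap1B seen as fluorescence loss; nearly all actives have a fitted effect of over 75% in size.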 The note with it: EPAC1 Rap1B BODIPY-GDP exchange fluorescence, 100% = cAMP control response; series mostly up to 154 µM.
The target of assay [8] is N-terminal Xaa-Pro-Lys N-methyltransferase 1 (Homo sapiens) (UniProt Q9BV86). The assay can be described thus: Confirmatory qHTS for Inhibitors of N-terminal methyltransferase 1 (NTMT1): MTaseGlo Assay (AID 1645874).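 Note: luminescence from SAH made as NTMT1 methylates SPKRIA peptide using SAM; 0% = DMSO control and -100% = no-enzyme control; nearly all actives have a fitted effect of over 65% in size.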 The note with it: NTMT1 enzyme, MTase-Glo SAH luminescence; series mostly up to 100 µM. The essentials:
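Compounds are incubated with 125 nM NTMT1 and 100 uM SAM for 15 min before the SPKRIA peptide (1 uM) starts a 30 min room-temperature methylation. SAH is measured by coupled luciferase luminescence and curves fitted to a Hill equation.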

“And” between values parts separate entries of the source, which are not always exact repeats. Identical values can stand only once. Records with an inconclusive call do not appear. Unmarked numbers belong to inactive results. The source made the active and inactive calls. Unless noted, calls come from the whole dose curve; as a rule, active = well fitted curve in the direction sought with a large enough effect; inconclusive = small, poorly fitted or top-dose-only effect, or another doubt; inactive = no such curve, though single readings can be large; an effect the other way counts as inactive or inconclusive. Where a SMILES comes first, the peptide text is derived from it. The star is where a group is joined. AFC = O=c1cc(C(F)(F)F)c2ccc(N*)cc2o1

Sequence of Cytochrome P450 2D6 (Homo sapiens) (P10635 whole entry, looked up): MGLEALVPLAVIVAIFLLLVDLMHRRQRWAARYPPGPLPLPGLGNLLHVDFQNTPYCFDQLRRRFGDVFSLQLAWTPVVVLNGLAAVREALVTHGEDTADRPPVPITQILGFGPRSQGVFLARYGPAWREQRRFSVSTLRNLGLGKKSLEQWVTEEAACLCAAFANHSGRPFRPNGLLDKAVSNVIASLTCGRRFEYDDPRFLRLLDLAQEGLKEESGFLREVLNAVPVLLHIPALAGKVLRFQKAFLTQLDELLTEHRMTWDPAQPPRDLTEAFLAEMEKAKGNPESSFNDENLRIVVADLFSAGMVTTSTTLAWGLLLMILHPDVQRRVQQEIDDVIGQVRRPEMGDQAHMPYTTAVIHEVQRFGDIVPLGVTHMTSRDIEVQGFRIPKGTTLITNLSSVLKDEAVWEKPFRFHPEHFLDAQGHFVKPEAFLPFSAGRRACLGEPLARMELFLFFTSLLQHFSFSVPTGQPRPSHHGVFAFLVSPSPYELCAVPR
Sequence of Rap guanine nucleotide exchange factor 3 (Homo sapiens) (O95398 whole entry, looked up): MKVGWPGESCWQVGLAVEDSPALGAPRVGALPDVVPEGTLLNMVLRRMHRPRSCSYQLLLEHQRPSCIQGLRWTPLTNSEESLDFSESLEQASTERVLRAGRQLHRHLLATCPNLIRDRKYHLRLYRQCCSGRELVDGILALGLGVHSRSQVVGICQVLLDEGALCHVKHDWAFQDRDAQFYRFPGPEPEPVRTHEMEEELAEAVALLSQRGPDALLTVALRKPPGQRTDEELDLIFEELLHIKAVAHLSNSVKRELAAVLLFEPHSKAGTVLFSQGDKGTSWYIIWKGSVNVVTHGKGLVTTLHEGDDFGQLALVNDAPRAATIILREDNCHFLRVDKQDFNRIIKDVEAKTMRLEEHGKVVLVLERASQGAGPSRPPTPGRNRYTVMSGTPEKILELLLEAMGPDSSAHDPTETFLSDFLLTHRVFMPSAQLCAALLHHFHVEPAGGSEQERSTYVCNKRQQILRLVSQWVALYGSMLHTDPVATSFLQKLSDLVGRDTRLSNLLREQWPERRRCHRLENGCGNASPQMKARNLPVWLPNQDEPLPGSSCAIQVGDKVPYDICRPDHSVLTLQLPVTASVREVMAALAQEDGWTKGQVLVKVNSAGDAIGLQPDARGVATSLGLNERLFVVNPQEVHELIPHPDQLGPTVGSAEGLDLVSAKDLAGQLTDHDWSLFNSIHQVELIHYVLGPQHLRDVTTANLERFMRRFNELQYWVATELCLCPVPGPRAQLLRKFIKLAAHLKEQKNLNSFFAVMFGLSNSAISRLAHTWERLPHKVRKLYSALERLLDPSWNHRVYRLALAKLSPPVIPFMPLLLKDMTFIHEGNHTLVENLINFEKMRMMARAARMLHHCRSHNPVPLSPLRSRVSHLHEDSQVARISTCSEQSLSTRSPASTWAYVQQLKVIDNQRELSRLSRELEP
Sequence of Cytochrome P450 2C9 (Homo sapiens) (P11712 whole entry, looked up): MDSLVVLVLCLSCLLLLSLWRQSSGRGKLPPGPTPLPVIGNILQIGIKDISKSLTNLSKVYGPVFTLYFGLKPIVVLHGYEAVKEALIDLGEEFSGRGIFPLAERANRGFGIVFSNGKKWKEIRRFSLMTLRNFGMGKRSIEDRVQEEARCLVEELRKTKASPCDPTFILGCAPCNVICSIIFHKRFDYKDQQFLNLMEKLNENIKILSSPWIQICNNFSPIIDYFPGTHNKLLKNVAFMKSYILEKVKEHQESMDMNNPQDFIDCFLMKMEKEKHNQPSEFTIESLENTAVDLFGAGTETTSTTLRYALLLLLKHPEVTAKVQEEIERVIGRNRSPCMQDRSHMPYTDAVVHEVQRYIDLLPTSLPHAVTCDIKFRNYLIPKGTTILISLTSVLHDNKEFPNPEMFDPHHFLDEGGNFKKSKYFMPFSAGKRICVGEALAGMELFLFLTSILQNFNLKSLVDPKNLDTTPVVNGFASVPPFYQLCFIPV
Sequence of Cytochrome P450 3A4 (Homo sapiens) (P08684 whole entry, looked up): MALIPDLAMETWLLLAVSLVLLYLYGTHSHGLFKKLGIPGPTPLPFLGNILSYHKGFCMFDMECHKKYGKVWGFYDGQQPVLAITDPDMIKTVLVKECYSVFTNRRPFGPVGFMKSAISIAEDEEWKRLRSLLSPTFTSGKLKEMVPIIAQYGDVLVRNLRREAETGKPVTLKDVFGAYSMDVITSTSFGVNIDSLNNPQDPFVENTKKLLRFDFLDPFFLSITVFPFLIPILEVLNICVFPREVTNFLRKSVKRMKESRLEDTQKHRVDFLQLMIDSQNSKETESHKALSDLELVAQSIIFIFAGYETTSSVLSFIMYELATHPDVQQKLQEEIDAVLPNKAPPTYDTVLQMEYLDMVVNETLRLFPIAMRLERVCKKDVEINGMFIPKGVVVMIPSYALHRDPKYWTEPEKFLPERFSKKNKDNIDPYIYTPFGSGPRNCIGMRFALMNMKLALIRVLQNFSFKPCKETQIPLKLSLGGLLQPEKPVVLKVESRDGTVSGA
Sequence of N-terminal Xaa-Pro-Lys N-methyltransferase 1 (Homo sapiens) (Q9BV86 whole entry, looked up): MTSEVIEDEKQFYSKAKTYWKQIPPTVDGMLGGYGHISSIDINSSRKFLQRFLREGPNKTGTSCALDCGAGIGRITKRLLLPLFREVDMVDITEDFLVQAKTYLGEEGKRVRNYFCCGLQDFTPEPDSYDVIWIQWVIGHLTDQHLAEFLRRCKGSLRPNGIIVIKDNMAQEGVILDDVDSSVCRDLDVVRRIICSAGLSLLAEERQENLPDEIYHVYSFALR

On to `COC(=O)C1=C(C#N)NC(C)=C(C(=O)OC(C)C)C1c1cccc([N+](=O)[O-])c1` (stereo not drawn), for which, in assay [1], the Potency was 1.07 µM (active).

In the case of `O=C(O)C[C@@H](NC(=O)c1cc(-c2ccc(-c3ccncc3)cc2)cs1)c1ccccc1`, the Potency in assay [1] was 26.8 µM (active). In addition, the Potency entry in assay [2] and in assay [3] was “inactive” throughout.

For the compound `O=C(O)[C@H]1CCCC[C@H]1C(=O)N1CCc2ccccc2[C@H]1CN1C(=O)c2ccccc2C1=O`, the Potency entry in assay [4] and in assay [3] was “inactive” throughout.

With `CCOC(=O)c1ccc(N(C)c2csc(-c3ccccc3)n2)cc1`, the Potency in assay [1] was 0.674 µM (active). Moreover, the Potency entry in assay [2] and in assay [3] was “inactive” throughout.

As for `O=C(NCc1ccc(OC(F)(F)F)cc1)C1c2ccccc2C(=O)N1C1CCOCC1` (stereo not drawn), the Potency in assay [1] is 12 µM (active). In addition, the Potency entry in assay [2] and in assay [3] was “inactive” throughout.

For `C#Cc1cnc2[nH]c(=O)n(C(CC)CC)c2n1`, the Potency entry in assay [5] and in assay [2] was “inactive” in each case.

As to `O=C(CCCCc1ccc2ccccc2c1)C(F)(F)F`, in assay [1], the Potency was 9.52 µM (active). For the same compound, the Potency result in assay [2] and in assay [3] was “inactive” in each case.

As for `CCCCC(CC)COC(=O)CC(C(=O)OCC(CC)CCCC)S(=O)(=O)O` (stereo not drawn), the Potency entry in assay [1] is “inactive”. In addition, the Potency in assay [6] was 35.2 µM (active) and 9.93 µM (active). In addition, the result in assay [7] was inactive.

For the compound `O=c1c2ccccc2nc2n1CCC2O` (stereo not drawn), the Potency entry in assay [2] was “inactive”.

Turning to `C(#Cc1cccc(CN2CCOCC2)c1)CCN1CCCCC1`, the Potency entry in assay [1], in assay [2] and in assay [3] was “inactive” each time.

Turning to `O=C(NC[C@H](O)CN1CCc2ccccc2C1)c1cc(NC2COC2)ncn1`, the Potency result in assay [5], in assay [1] and in assay [2] was “inactive” each time.

For `COc1cccc(-n2nc(C(=O)O)cc2-c2ccc(C3CCCCC3)c(Cl)c2)c1`, the Potency result in assay [1], in assay [2] and in assay [3] was “inactive” each time.

As for `CC(=O)OCC(=O)[C@@]12OC3(CCCC3)O[C@@H]1C[C@H]1[C@@H]3CCC4=CC(=O)C=C[C@]4(C)[C@@]3(F)[C@@H](O)C[C@@]12C`, the Potency in assay [1] was 13.5 µM (active).

`COc1cc2c(cc1OC)CN(C(=O)[C@@H](NCc1ccncc1)C(C)(C)C)CC2`: the Potency in assay [1] was 1.69 µM (active). Besides, the Potency result in assay [2] and in assay [3] was “inactive” each time.

Turning to `COc1cc(N2CCC(N(C)C)CC2)ccc1Nc1ncc(Cl)c(Nc2ccccc2P(C)(C)=O)n1`, the Potency entry in assay [4] was “inactive”. In addition, the Potency in assay [2] was 2.3 µM (active) and 2.63 µM (active); in assay [3] it was 3.25 µM (active) and 3.32 µM (active).

As for `Cc1nnc(C(C)C)n1C1CC2CCC(C1)N2CC[C@H](NC(=O)C1CCC(F)(F)CC1)c1ccccc1` (stereo partly drawn), the Potency result in assay [1], in assay [2] and in assay [3] was “inactive” throughout.

Take `CC1(C)CCC(C)(C)c2cc3c(cc21)Sc1ccccc1N=C3c1ccc(C(=O)O)cc1`: the Potency result in assay [1] and in assay [2] was “inactive” each time.

In the case of `CO/N=C(/C(=O)N[C@@H]1C(=O)N2C(C(=O)O)=C(CSC(=O)c3ccco3)CS[C@H]12)c1csc(N)n1`, in assay [2], the Potency entry is “inactive”.

As for `CC(C)(C)NCc1cc(Nc2ccnc3cc(Cl)ccc23)c2c(c1O)CCCC2`, in assay [1], the activity change, negative = inhibition was -23.1% [at 11.5 µM]. The activity change, negative = viability loss in assay [2] is -8.87% [at 0.588 µM]. The activity change, negative = cell killing in assay [3] is -13.7% [at 0.588 µM].

On to `CC(=O)N[C@@H](CC(C)C)C(=O)N[C@@H](CCC(=O)O)C(=O)N[C@@H](CCC(=O)O)C(=O)N[C@@H](CC(=O)O)C(=O)Nc1ccc2c(C(F)(F)F)cc(=O)oc2c1` (Ac-LEED-{AFC}), for which the Potency entry in assay [8], in assay [2] and in assay [3] was “inactive” each time.

On to `Cn1c(=O)cc(N2CCCC(N)C2)n(Cc2ccccc2C#N)c1=O` (stereo not drawn), for which the Potency result in assay [1], in assay [2] and in assay [3] was “inactive” each time.

As to `NC(Cc1c[nH]c2ccccc12)C(=O)NC(CCC(=O)O)C(=O)O` (stereo not drawn), the Potency entry in assay [4], in assay [2] and in assay [3] was “inactive” throughout.

Regarding `Cc1cccc(-c2[nH]c(CNc3ccccc3F)nc2-c2ccc3ncnn3c2)n1`, in assay [1], the Potency is 21.3 µM (active).

As to `COC(=O)C1=CO[C@@H](O[C@@H]2O[C@H](CO)[C@@H](O)[C@H](O)[C@H]2O)[C@@H]2[C@@](C)(O)[C@@H](O)C[C@]12O`, the Potency entry in assay [2] and in assay [3] was “inactive” in each case.
